# Experimental data as given in paper PMC11006913.
# Where a chain is given by its changes, count along the chain named.
# What was measured:
# Test in all cases: PBM; 200 nM protein, PBS
# Conditions in all cases: dsDNA, one strand shown
# [1] = target: HOXA7 (Homo sapiens, UniProt P31268 116-202)
# [2] = target: HOXA7 (Homo sapiens, UniProt P31268 116-202, W177C)
# [3] = target: HOXC10 (Homo sapiens, UniProt Q9NYD6 254-340)
# [4] = target: T1, NKX2-4 (Homo sapiens, UniProt Q9H2Z4 175-261, T231S)
# T1 sequence: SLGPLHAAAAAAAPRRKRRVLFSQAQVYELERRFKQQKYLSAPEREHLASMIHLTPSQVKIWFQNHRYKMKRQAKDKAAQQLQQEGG
# [5] = target: T2, NKX2-6 (Homo sapiens, UniProt A6NCS4 118-204, R150C)
# T2 sequence: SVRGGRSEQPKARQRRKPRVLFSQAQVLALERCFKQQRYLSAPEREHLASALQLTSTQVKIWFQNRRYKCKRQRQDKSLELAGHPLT
# [6] = target: T3, NKX2-6 (Homo sapiens, UniProt A6NCS4 118-204, F151L)
# T3 sequence: T2 sequence with C33R, F34L
# [7] = target: NKX3-2 (Homo sapiens, UniProt P78367 192-278, P234S)
# [8] = target: NKX3-2 (Homo sapiens, UniProt P78367 192-278)
# Sequence of NKX3-2 (Homo sapiens, UniProt P78367 192-278) (P78367 192-278): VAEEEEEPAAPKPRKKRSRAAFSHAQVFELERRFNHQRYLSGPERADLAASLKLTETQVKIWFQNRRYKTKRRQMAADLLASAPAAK
# Sequence of HOXC10 (Q9NYD6 254-340): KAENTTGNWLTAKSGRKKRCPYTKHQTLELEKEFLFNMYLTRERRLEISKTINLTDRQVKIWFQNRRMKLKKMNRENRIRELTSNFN
# Sequence of HOXA7 (Homo sapiens, UniProt P31268 116-202, W177C) (P31268 116-202 W177C): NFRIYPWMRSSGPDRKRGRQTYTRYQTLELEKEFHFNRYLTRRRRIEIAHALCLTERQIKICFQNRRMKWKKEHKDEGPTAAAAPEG
# Sequence of HOXA7 (Homo sapiens, UniProt P31268 116-202) (P31268 116-202): as the sequence (P31268 116-202 W177C) above, with C62W counted along it
# Sequence of NKX3-2 (Homo sapiens, UniProt P78367 192-278, P234S) (P78367 192-278 P234S): as the sequence (P78367 192-278) above, with P43S counted along it
sequence,measurement,setting,value
AGGCTCTC,binding signal,[1],"8.46 upbm affinity estimate (log intensity, higher = more binding, comparable within an allelic series)"
same,binding signal,[2],"8.32 upbm affinity estimate (log intensity, higher = more binding, comparable within an allelic series)"
CCATTACA,binding signal,[1],"10.6 upbm affinity estimate (log intensity, higher = more binding, comparable within an allelic series)"
same,binding signal,[2],"8.97 upbm affinity estimate (log intensity, higher = more binding, comparable within an allelic series)"
CAGCAACC,binding signal,[1],"8.52 upbm affinity estimate (log intensity, higher = more binding, comparable within an allelic series)"
same,binding signal,[2],"8.47 upbm affinity estimate (log intensity, higher = more binding, comparable within an allelic series)"
AGCCGCTG,binding signal,[1],"8.52 upbm affinity estimate (log intensity, higher = more binding, comparable within an allelic series)"
same,binding signal,[2],"8.43 upbm affinity estimate (log intensity, higher = more binding, comparable within an allelic series)"
ATATTGTA,binding signal,[1],"9.55 upbm affinity estimate (log intensity, higher = more binding, comparable within an allelic series)"
same,binding signal,[2],"8.9 upbm affinity estimate (log intensity, higher = more binding, comparable within an allelic series)"
GCTTTCGA,binding signal,[1],"8.45 upbm affinity estimate (log intensity, higher = more binding, comparable within an allelic series)"
same,binding signal,[2],"8.45 upbm affinity estimate (log intensity, higher = more binding, comparable within an allelic series)"
CGCTGAAG,binding signal,[1],"8.52 upbm affinity estimate (log intensity, higher = more binding, comparable within an allelic series)"
same,binding signal,[2],"8.44 upbm affinity estimate (log intensity, higher = more binding, comparable within an allelic series)"
AGAAGAAA,binding signal,[1],"8.53 upbm affinity estimate (log intensity, higher = more binding, comparable within an allelic series)"
same,binding signal,[2],"8.55 upbm affinity estimate (log intensity, higher = more binding, comparable within an allelic series)"
GCAAGCGA,binding signal,[1],"8.55 upbm affinity estimate (log intensity, higher = more binding, comparable within an allelic series)"
same,binding signal,[2],"8.45 upbm affinity estimate (log intensity, higher = more binding, comparable within an allelic series)"
AATTGTAA,binding signal,[1],"9.73 upbm affinity estimate (log intensity, higher = more binding, comparable within an allelic series)"
same,binding signal,[2],"8.68 upbm affinity estimate (log intensity, higher = more binding, comparable within an allelic series)"
GCAGGTCC,binding signal,[1],"8.46 upbm affinity estimate (log intensity, higher = more binding, comparable within an allelic series)"
same,binding signal,[2],"8.46 upbm affinity estimate (log intensity, higher = more binding, comparable within an allelic series)"
ATAAGTAT,binding signal,[1],"9.57 upbm affinity estimate (log intensity, higher = more binding, comparable within an allelic series)"
same,binding signal,[2],"8.76 upbm affinity estimate (log intensity, higher = more binding, comparable within an allelic series)"
AGGCTGGA,binding signal,[1],"8.5 upbm affinity estimate (log intensity, higher = more binding, comparable within an allelic series)"
same,binding signal,[2],"8.45 upbm affinity estimate (log intensity, higher = more binding, comparable within an allelic series)"
GCAAGCTA,binding signal,[1],"8.39 upbm affinity estimate (log intensity, higher = more binding, comparable within an allelic series)"
same,binding signal,[2],"8.42 upbm affinity estimate (log intensity, higher = more binding, comparable within an allelic series)"
CTCAGCTC,binding signal,[1],"8.44 upbm affinity estimate (log intensity, higher = more binding, comparable within an allelic series)"
same,binding signal,[2],"8.39 upbm affinity estimate (log intensity, higher = more binding, comparable within an allelic series)"
CGAGGACG,binding signal,[1],"8.54 upbm affinity estimate (log intensity, higher = more binding, comparable within an allelic series)"
same,binding signal,[2],"8.4 upbm affinity estimate (log intensity, higher = more binding, comparable within an allelic series)"
CGTCCACC,binding signal,[1],"8.57 upbm affinity estimate (log intensity, higher = more binding, comparable within an allelic series)"
same,binding signal,[2],"8.48 upbm affinity estimate (log intensity, higher = more binding, comparable within an allelic series)"
CCATAATC,binding signal,[1],"9.89 upbm affinity estimate (log intensity, higher = more binding, comparable within an allelic series)"
same,binding signal,[2],"8.75 upbm affinity estimate (log intensity, higher = more binding, comparable within an allelic series)"
CATTATGC,binding signal,[1],"10.3 upbm affinity estimate (log intensity, higher = more binding, comparable within an allelic series)"
same,binding signal,[2],"8.86 upbm affinity estimate (log intensity, higher = more binding, comparable within an allelic series)"
ACCTGCAC,binding signal,[1],"8.57 upbm affinity estimate (log intensity, higher = more binding, comparable within an allelic series)"
same,binding signal,[2],"8.45 upbm affinity estimate (log intensity, higher = more binding, comparable within an allelic series)"
CCTTCGAC,binding signal,[1],"8.4 upbm affinity estimate (log intensity, higher = more binding, comparable within an allelic series)"
same,binding signal,[2],"8.45 upbm affinity estimate (log intensity, higher = more binding, comparable within an allelic series)"
AGCGCCGA,binding signal,[1],"8.38 upbm affinity estimate (log intensity, higher = more binding, comparable within an allelic series)"
same,binding signal,[2],"8.29 upbm affinity estimate (log intensity, higher = more binding, comparable within an allelic series)"
ATTGATTG,binding signal,[1],"10.1 upbm affinity estimate (log intensity, higher = more binding, comparable within an allelic series)"
same,binding signal,[2],"8.75 upbm affinity estimate (log intensity, higher = more binding, comparable within an allelic series)"
AGATGTTA,binding signal,[3],"10.8 upbm affinity estimate (log intensity, higher = more binding, comparable within an allelic series)"
CAAGCACC,binding signal,[1],"8.65 upbm affinity estimate (log intensity, higher = more binding, comparable within an allelic series)"
same,binding signal,[2],"8.49 upbm affinity estimate (log intensity, higher = more binding, comparable within an allelic series)"
AGGCCCAG,binding signal,[1],"8.42 upbm affinity estimate (log intensity, higher = more binding, comparable within an allelic series)"
same,binding signal,[2],"8.28 upbm affinity estimate (log intensity, higher = more binding, comparable within an allelic series)"
TATGCGCA,binding signal,[3],"10.8 upbm affinity estimate (log intensity, higher = more binding, comparable within an allelic series)"
ACCAATAC,binding signal,[3],"10.6 upbm affinity estimate (log intensity, higher = more binding, comparable within an allelic series)"
ATTCGTAA,binding signal,[3],"10.8 upbm affinity estimate (log intensity, higher = more binding, comparable within an allelic series)"
AAATGGTA,binding signal,[3],"10.9 upbm affinity estimate (log intensity, higher = more binding, comparable within an allelic series)"
TAATTCAA,binding signal,[1],"9.8 upbm affinity estimate (log intensity, higher = more binding, comparable within an allelic series)"
same,binding signal,[2],"8.74 upbm affinity estimate (log intensity, higher = more binding, comparable within an allelic series)"
AGGTCAGA,binding signal,[1],"8.56 upbm affinity estimate (log intensity, higher = more binding, comparable within an allelic series)"
same,binding signal,[2],"8.58 upbm affinity estimate (log intensity, higher = more binding, comparable within an allelic series)"
AGCATGCT,binding signal,[1],"8.54 upbm affinity estimate (log intensity, higher = more binding, comparable within an allelic series)"
same,binding signal,[2],"8.54 upbm affinity estimate (log intensity, higher = more binding, comparable within an allelic series)"
GACAGTAA,binding signal,[3],"11 upbm affinity estimate (log intensity, higher = more binding, comparable within an allelic series)"
AGATATGG,binding signal,[3],"10.7 upbm affinity estimate (log intensity, higher = more binding, comparable within an allelic series)"
CCATTATA,binding signal,[1],"11.2 upbm affinity estimate (log intensity, higher = more binding, comparable within an allelic series)"
same,binding signal,[2],"8.97 upbm affinity estimate (log intensity, higher = more binding, comparable within an allelic series)"
TATGTGCA,binding signal,[3],"10.7 upbm affinity estimate (log intensity, higher = more binding, comparable within an allelic series)"
AGAGACTG,binding signal,[1],"8.18 upbm affinity estimate (log intensity, higher = more binding, comparable within an allelic series)"
same,binding signal,[2],"8.35 upbm affinity estimate (log intensity, higher = more binding, comparable within an allelic series)"
CTTTTTTA,binding signal,[3],"11.2 upbm affinity estimate (log intensity, higher = more binding, comparable within an allelic series)"
CAGCGTGG,binding signal,[1],"8.45 upbm affinity estimate (log intensity, higher = more binding, comparable within an allelic series)"
same,binding signal,[2],"8.4 upbm affinity estimate (log intensity, higher = more binding, comparable within an allelic series)"
GCACTTTA,binding signal,[4],"12.8 upbm affinity estimate (log intensity, higher = more binding, comparable within an allelic series)"
same,binding signal,[5],"11.7 upbm affinity estimate (log intensity, higher = more binding, comparable within an allelic series)"
same,binding signal,[6],"10.7 upbm affinity estimate (log intensity, higher = more binding, comparable within an allelic series)"
same,binding signal,[7],"12.5 upbm affinity estimate (log intensity, higher = more binding, comparable within an allelic series)"
same,binding signal,[8],"12.6 upbm affinity estimate (log intensity, higher = more binding, comparable within an allelic series)"
AATACTAG,binding signal,[3],"10.7 upbm affinity estimate (log intensity, higher = more binding, comparable within an allelic series)"
CTGGATGC,binding signal,[1],"8.4 upbm affinity estimate (log intensity, higher = more binding, comparable within an allelic series)"
same,binding signal,[2],"8.44 upbm affinity estimate (log intensity, higher = more binding, comparable within an allelic series)"
AAGACGAG,binding signal,[1],"8.4 upbm affinity estimate (log intensity, higher = more binding, comparable within an allelic series)"
same,binding signal,[2],"8.43 upbm affinity estimate (log intensity, higher = more binding, comparable within an allelic series)"
AGAAGGCG,binding signal,[1],"8.35 upbm affinity estimate (log intensity, higher = more binding, comparable within an allelic series)"
same,binding signal,[2],"8.41 upbm affinity estimate (log intensity, higher = more binding, comparable within an allelic series)"
ACCTCGCT,binding signal,[1],"8.51 upbm affinity estimate (log intensity, higher = more binding, comparable within an allelic series)"
same,binding signal,[2],"8.51 upbm affinity estimate (log intensity, higher = more binding, comparable within an allelic series)"
AGTAGTTA,binding signal,[1],"10 upbm affinity estimate (log intensity, higher = more binding, comparable within an allelic series)"
same,binding signal,[2],"8.75 upbm affinity estimate (log intensity, higher = more binding, comparable within an allelic series)"
CAAATAAA,binding signal,[3],"11.4 upbm affinity estimate (log intensity, higher = more binding, comparable within an allelic series)"
GTACTTTA,binding signal,[4],"12.8 upbm affinity estimate (log intensity, higher = more binding, comparable within an allelic series)"
CTCATTTA,binding signal,[1],"9.93 upbm affinity estimate (log intensity, higher = more binding, comparable within an allelic series)"
same,binding signal,[2],"8.72 upbm affinity estimate (log intensity, higher = more binding, comparable within an allelic series)"
AAGCGGCG,binding signal,[1],"8.49 upbm affinity estimate (log intensity, higher = more binding, comparable within an allelic series)"
same,binding signal,[2],"8.33 upbm affinity estimate (log intensity, higher = more binding, comparable within an allelic series)"
CGGGTGCC,binding signal,[1],"8.6 upbm affinity estimate (log intensity, higher = more binding, comparable within an allelic series)"
same,binding signal,[2],"8.41 upbm affinity estimate (log intensity, higher = more binding, comparable within an allelic series)"
